# Measured values: the supplement of paper PMC9334596
# Several values for one entry are separate records, joined by “and”; a condition that tells them apart may be missing. Equal values may be shown once. Whole data set: some 5,300 compounds, median “PER2::LUC luminescence relative to vehicle control” near 0.96, cut for the highest 2% near 1.3. Shown is part of a subset that was picked to be rich in the highest values.
# Test system: mPer2Luc MEF
# Test: PER2::LUC luminescence relative to vehicle control (fold of vehicle); higher = higher PER2::LUC reporter signal
# Details: 10 µM
# Summary of the method: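 The value is PER2::LUC luminescence expressed as fold of vehicle control. Mouse embryonic fibroblasts carrying the mPer2Luc reporter were seeded at ~3000 cells per well in 384-well plates and grown in DMEM with 10% FBS at 37 °C and 5% CO2. Compounds from commercial libraries were added at 10 μM 48 h after seeding, and luminescence was read with the ONE-Glo luciferase assay system 24 h and 30 h after treatment, followed by an alamarBlue viability assay.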
SMILES,PER2::LUC luminescence (time after treatment 24 h),PER2::LUC luminescence (time after treatment 30 h)
NCC(CC(=O)O)c1ccc(Cl)s1 (racemic),1.04,0.985
COc1cc2c(cc1F)C(c1ccccc1Cl)=Nc1c(n[nH]c1C)N2,0.461,0.367
Cc1[nH]c2ccc(O)cc2c1CCN,1.08 and 1.05,0.977 and 1.35
COc1ccc(O)c(C(C)(C)C)c1.COc1ccc(O)cc1C(C)(C)C,0.868,1.18
COc1c2c3c4c(c(OC)c(=O)c5c(O)cc(OC)c(c6c(OC)cc(O)c(c1=O)c63)c54)[C@@H](C(C)=O)[C@@](C)(O)C2,1.14,1.06
C=CCc1ccc(OC)cc1,0.993,0.968
COc1ccc(C(C)(C)C)cc1CN[C@H]1C2CCN(CC2)[C@H]1C(c1ccccc1)c1ccccc1,0.868,0.939
C=C(C)c1cc2cc(C(C)=O)c(O)cc2o1,1.31,1.39
CC(=O)OCC1=C[C@H]2[C@@H]3C(C)(C)[C@]3(OC(=O)Cc3ccccc3)C[C@@H](C)[C@]2(O)[C@@H]2C=C(C)C(=O)[C@@]2(O)C1,1.21,1.09
COc1cc(=O)oc(/C=C/C=C/C=C/C(C)=C/[C@@]2(C)O[C@H](C)[C@](C)(O)[C@H]2O)c1C,0.952,0.913
CCCCCCC(=O)CCCCCC/C=C/C[C@@H](O)[C@H](O)[C@@](N)(CO)C(=O)O,1.26,1.35
O=[N+]([O-])c1cc([As](=O)(O)O)ccc1O,1.08,1.54
NC(CCCCCP(=O)(O)O)C(=O)O (racemic),1.22,1.09
COc1ccc(/C=C/c2cc(O)cc(O)c2)cc1,1.69,1.76
CCCC(=O)O[C@@H]1[C@@H](C)[C@@]2(O)[C@@H](C=C(CO)C[C@]3(O)C(=O)C(C)=C[C@@H]23)[C@@H]2C(C)(C)[C@]12OC(=O)CCC,1.13,0.899
O=C(O)[C@@H]1C[C@H]2C[C@@H](CP(=O)(O)O)CC[C@H]2CN1,1.03,0.966
OCC1C(O)C(O)C2C(O)CCN12 (stereo not drawn),1.1,1.08
NCCc1c[nH]c2ccc(O)cc12,0.925,0.97
CC[C@H](C)[C@@H]([C@@H](CC(=O)N1CCC[C@H]1[C@H](OC)[C@@H](C)C(=O)N[C@H](C)[C@@H](O)c1ccccc1)OC)N(C)C(=O)[C@@H](NC(=O)[C@@H](NC)C(C)C)C(C)C,0.378,0.38
NCCc1ccc(O)cc1,1.03 and 0.947,0.942 and 0.934
CC(=O)Nc1cc([As](=O)(O)O)ccc1O,1.04 and 1.02,1.06 and 0.878
O=[N+]([O-])c1ccc([As](=O)(O)O)cc1,1.13,0.866
Cc1ncc(C[n+]2csc(CCO)c2C)c(=O)[nH]1,1.01,0.895
CC(=O)Oc1ccc(/C=C/c2cc(OC(C)=O)cc(OC(C)=O)c2)cc1,1.76,1.65
